Source: PubChem BioAssay (The Scripps Research Institute Molecular Screening Center)
M1 PAM: potentiates human M1 receptor response to acetylcholine; P11229; CHO-K1 hM1, Fluo-8 calcium fluorescence, ACh EC20; 0% = ACh EC20, 100% = maximal ACh; activation, % at 3 µM; hit rate 0.088% among 360,000; AID 588819; in the data active = activation above about 19%, passing the limit was not always enough
Target sequence (P11229 whole entry, looked up): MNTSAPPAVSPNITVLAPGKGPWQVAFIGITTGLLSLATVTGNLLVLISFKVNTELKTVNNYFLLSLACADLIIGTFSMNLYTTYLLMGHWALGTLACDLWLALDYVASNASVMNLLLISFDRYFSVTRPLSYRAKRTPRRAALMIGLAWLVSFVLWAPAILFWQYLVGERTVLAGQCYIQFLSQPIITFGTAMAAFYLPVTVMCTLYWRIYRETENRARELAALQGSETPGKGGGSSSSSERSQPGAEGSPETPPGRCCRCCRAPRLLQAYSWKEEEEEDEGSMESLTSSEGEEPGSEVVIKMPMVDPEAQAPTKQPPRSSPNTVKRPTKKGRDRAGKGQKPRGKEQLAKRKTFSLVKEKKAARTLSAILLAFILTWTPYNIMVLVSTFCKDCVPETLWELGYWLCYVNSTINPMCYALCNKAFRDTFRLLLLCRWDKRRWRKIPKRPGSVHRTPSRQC
CHO-K1 Ca ag: counter-screen for M1 agonists: effect in parental CHO-K1 cells; Fluo-8 calcium fluorescence; scaled to maximal ATP response, vehicle zero; activation, % at 3 µM; hit rate 0.48% among 360,000; in the data active = activation above about 15%;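 note: untransfected CHO-K1 host cells lacking M1 receptor as counterscreen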
CHO-K1 Ca PAM: nonselective activator or artifact in parental CHO-K1 calcium assay; ATP EC20, Fluo-8 calcium fluorescence; 0% at ATP EC20, 100% at ATP max; activation, % at 3 µM; hit rate 0.02% among 360,000;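 active = activation above the run cutoff, the mean activation of all test compounds plus 3 SD, cut at about 40% in these data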;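 note: peak over basal fluorescence ratio in a 140 s read after ATP addition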
M1 antag: antagonists of human M1 muscarinic receptor | AID 588852 | inhibition, % at 3 µM | hit rate 1.3% among 360,000 | P11229 | CHO-K1 hM1, Fluo-8 calcium fluorescence, ACh EC80 antagonist;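 active = percent inhibition above its own plate's cutoff, namely the mean of that plate's compound wells plus 3 SD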;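 note: peak over basal fluorescence ratio during 140 s after agonist addition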
CHO-K1 Ca antag: M1 antagonist counterscreen hit in parental CHO-K1 cells. ATP-induced calcium, Fluo-8 fluorescence. inhibition, % at 3 µM. hit rate 0.6% among 360,000;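 active = inhibition above a per-plate cutoff, the plate's mean sample inhibition plus 3 SD, cut at about 24% in these data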
M1 ag: activates human CHRM1 receptor. hit rate 0.33% among 360,000. CHO-K1 hM1, Fluo-8 calcium fluorescence, agonist mode; 0% DMSO, 100% acetylcholine EC100. activation, % at 3 µM. P11229. AID 588814;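 active = activation above the run's mean compound activation plus 3 SD, cut at about 16% in these data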;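 note: peak over basal fluorescence ratio within a 140 s kinetic read after compound addition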
Numbers stand for hits; 0 = inactive; - = no result shown; ! = a repeat was not active. Only some compounds are listed: those with a hit (about 2.3% of all), similar ones and a draw of the others.

SMILES	M1 PAM	CHO-K1 Ca ag	CHO-K1 Ca PAM	M1 antag	CHO-K1 Ca antag	M1 ag
CCOc1cc2c(cc1OCC)-n1cccc1C(c1cc(C)c(OC)cc1C)NC2 (stereo unspecified)	0	0	0	0	0	0
CCOC(=O)[C@]12Cc3ccc(C)cc3[C@H]1N(C1CCCCC1)C(=O)c1cc(OC)ccc12	-	0	0	-	0	-
O=[N+]([O-])c1cc(Cl)c(Cl)cc1Cl	0	0	0	22.3	0	0
O=C(Oc1ccc([N+](=O)[O-])cc1)N1CCC(N2CCCCC2)CC1	0	0	0	85	0	0
CN(C)c1ccc(/C=C/c2cc[n+](C)c3ccccc23)cc1	0	0	0	30!	0	0
OCC[N+]12CCC(CC1)C(C(O)(c1ccccc1)c1ccccc1)C2 (stereo unspecified)	0	0	0	0	0	0
CN=C(SCC(=O)c1cccc(Cl)c1)c1c(O)n(C)c(=O)n(C)c1=O	0	0	0	0	0	0
CS(=O)(=O)c1ccc(C2=C(CNC(=O)c3ccncc3)[C@H]3CC[C@@H](C2)N3Cc2ccccc2)cc1	0	0	0	0	0	0
Brc1ccc2c(c1)C(OC1CN3CCC1CC3)c1ccccc1CS2 (stereo unspecified)	0	0	0	101	0	0
COc1ccc(S(=O)(=O)N2Cc3ccccc3-n3nncc3C2)cc1	0	0	0	0	0	0
CS(=O)(=O)c1ccc(C2=C(CNC(=O)c3cccs3)[C@H]3CC[C@@H](C2)N3CCOc2ccccc2)cc1	0	0	0	35	0	0
Cc1nn(Cc2ccccc2)c(Cl)c1C(=O)O	0	0	0	0	0	0
COc1ccc(C(=O)C2CCCN(CCc3ccccc3)C2)cc1OC (stereo unspecified)	0	0	0	54.7	0	0
CC(C)S(=O)(=O)N1Cc2ccccc2-n2nncc2C1	0	0	0	47	0	0
Cc1nc2cc(-c3ccccc3)nn2c(C)c1CCC(=O)N1CCC2(CC1)OCCO2	0	0	0	0	23.9	0
CN1C2CCC1CC(OC(=O)c1cccc(O)c1)C2 (stereo unspecified)	0	0	0	59	0	0
O=C1CCCN1CC#CCN1CCCC1	0	0	0	86.7	0	102.5
CC1N=C(c2ccccc2)c2cc(Br)ccc2NC1=O (stereo unspecified)	0	0	0	0	0	0
c1ccc(C(OCCN2CCNCC2)c2ccccc2)cc1	0	0	0	70	0	0
CC[n+]1c(/C=C/N(C)c2ccccc2)sc2ccc(Cl)cc21	0	0	0	64	0	0
CC1(CCl)CN1S(=O)(=O)c1ccccc1 (stereo unspecified)	0	0	0	0	0	0
COc1ccc(N2C(=O)/C(=C/c3ccc(N(C)C)o3)C(=O)NC2=S)cc1	0	0	0	0	0	0
CN1CC(C(=O)c2cccs2)C(c2ccc(Cl)cc2)C1 (stereo unspecified)	0	21	0	0	0	0
Cc1nn(Cc2ccccc2Cl)c(Cl)c1C(=O)O	0	0	0	36	0	0
CCN(CC)CCC(=O)O[C@H]1CC[C@]2(C)C3CC[C@@]4(C)C(CC[C@]4(C)O)C3CC[C@H]2C1 (stereo partly specified)	0	0	0	50	0	0
SMILES	M1 PAM	CHO-K1 Ca ag	CHO-K1 Ca PAM	M1 antag	CHO-K1 Ca antag	M1 ag
C=C(C)C(Cc1c(OC)ccc(C(=O)/C=C/c2ccc(O)cc2)c1O)OO (stereo unspecified)	0	0	0	0	0	0
COC(=O)C1=C(c2c(C)noc2C)C[C@@H]2CC[C@H]1N2C(=O)NCCNC(C)=O	0	0	0	0	0	0
c1ccc(-c2ccc(CN3Cc4ccccc4-n4nncc4C3)cc2)cc1	0	0	0	36.4	0	0
CS(=O)(=O)c1ccc(C2=C(CNC(=O)c3ccncc3)[C@H]3CC[C@@H](C2)N3CCOc2ccccc2)cc1	0	0	0	29.0	0	0
CS(=O)(=O)c1ccc(C2=C(CNC(=O)c3ccc([N+](=O)[O-])cc3)[C@H]3CC[C@@H](C2)N3CCOc2ccccc2)cc1	0	0	0	0	0	0
O=C1NCN(c2ccccc2)C12CCN(C(c1cccs1)c1nnnn1Cc1ccccc1)CC2 (stereo unspecified)	0	0	0	0	0	0
CS(=O)(=O)c1ccc(C2=C(CNC(=O)c3nccs3)[C@H]3CC[C@@H](C2)N3CCOc2ccccc2)cc1	0	0	0	56	0	0
